A short description of test [1]: qHTS of pediatric cancer cell lines to identify multiple opportunities for drug repurposing: Primary screen for MG 63 (6-TG R) cells (AID 1347105). Note: nearly all actives have a fitted effect of over 50% in size. The method in brief:
(§1)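 Plated cells (500-1,000 per well, growth media) were allowed to settle for 5 hours, treated with compound dilutions for 48 hours, then lysed with CellTiter-Glo for 15 min at room temperature before luminescence reading.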

Test [2] in a line: qHTS of pediatric cancer cell lines to identify multiple opportunities for drug repurposing: Primary screen for control Hh wild type fibroblast cells (AID 1347106). Note: nearly all actives have a fitted effect of over 55% in size. The method, boiled down:
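Cells (500-1,000/well) in growth media were settled 5 h at 37 degrees C, then given compounds for 48 h. Viability was read as CellTiter-Glo luminescence. Primary runs used MIPE at 11 points (0.78 nM-46 µM) and NPC at 8 points (0.59 nM-46 µM); follow-ups used 11 points.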
On the technique in general: qHTS replaces the single test concentration by a dilution series.

A short description of test [3]: qHTS of pediatric cancer cell lines to identify multiple opportunities for drug repurposing: Primary screen for Rh30 cells (AID 1347107). Note: nearly all actives have a fitted effect of over 75% in size. The method, boiled down:
(§2)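 Cells (500-1,000/well) rested 5 h, then received compounds for 48 h; metabolically active cells were measured by CellTiter-Glo luminescence. Final concentrations spanned up to 46 µM (MIPE, 11-point) or 0.59 nM-46 µM (NPC, 8-point) in primary screens, 11-point in follow-ups.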

The nature of test [4]: qHTS of pediatric cancer cell lines to identify multiple opportunities for drug repurposing: Primary screen for Rh41 cells (AID 1347108). Note: nearly all actives have a fitted effect of over 70% in size. The method in brief:
as §1

Test [5] is described as follows: qHTS of pediatric cancer cell lines to identify multiple opportunities for drug repurposing: Confirmatory screen for A673 cells (AID 1347110).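 Note: cells exposed to compound for 48 h before the viability read; nearly all actives have a fitted effect of over 65% in size.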 The method, boiled down: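 qHTS titration format: primary MIPE 0.78 nM-46 µM (11 pts), NPC 0.59 nM-46 µM; confirmation 11 pts. 48 h, CTG luminescence.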
Test [6] is described as follows: qHTS of pediatric cancer cell lines to identify multiple opportunities for drug repurposing: Confirmatory screen for SK-N-MC cells (AID 1347111).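 Note: cells exposed to compound for 48 h before the readout; nearly all actives have a fitted effect of over 70% in size.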 The method in brief: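 Seed 500-1,000 cells/well; rest 5 h at 37 degrees C. Pin-transfer compounds, 11-point titration. Incubate 48 h. Add CellTiter-Glo, 15 min RT, read luminescence.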
The nature of test [7]: qHTS of pediatric cancer cell lines to identify multiple opportunities for drug repurposing: Confirmatory screen for BT-12 cells (AID 1347112). Note: nearly all actives have a fitted effect of over 55% in size. The method, boiled down:
as §2

A short description of test [8]: qHTS of pediatric cancer cell lines to identify multiple opportunities for drug repurposing: Confirmatory screen for NB1643 cells (AID 1347109). Note: nearly all actives have a fitted effect of over 45% in size. The method in brief: as §2
The nature of test [9]: qHTS of pediatric cancer cell lines to identify multiple opportunities for drug repurposing: Confirmatory screen for LAN-5 cells (AID 1347113). Note: nearly all actives have a fitted effect of over 65% in size. The method in brief:
as §2

The nature of test [10]: qHTS of pediatric cancer cell lines to identify multiple opportunities for drug repurposing: Confirmatory screen for DAOY cells (AID 1347114). Note: nearly all actives have a fitted effect of over 65% in size. The method in brief: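 Viability measured as metabolically active cells via CellTiter-Glo luminescence following 48 hours of compound exposure, 11-point dilutions in confirmatory testing. 500-1,000 cells/well plated 5 hours before dosing; controls were DMSO and 2.3 µM bortezomib.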

Records with an inconclusive call do not appear. Calls of active or inactive are those of the source. Calls come from the whole dose curve; as a rule, active = well fitted curve in the direction sought with a large enough effect; inconclusive = small, poorly fitted or top-dose-only effect, or another doubt; inactive = no such curve, though single readings can be large; an effect the other way counts as inactive or inconclusive.
Potency is the fitted concentration of half-maximal effect.

Consider `NC(=O)c1cccc2cn(-c3ccc([C@@H]4CCCNC4)cc3)nc12`, for which the Potency entry in test [1], in [2], in test [3], in [4] and in test [7] was “inactive” in each case. Further, the Potency was 5.22 µM (active) in [5] and 2.08 µM (active) in [6].

For `CC=C1NC(=O)[C@H]2CSSCCC=C[C@H](CC(=O)N[C@H](C(C)C)C(=O)N2)OC(=O)[C@H](C(C)C)NC1=O`, the Potency in test [1] is 0.0118 µM (active); in [2], 0.0526 µM (active); in [3] it was 0.0296 µM (active); in test [4] it was 0.0148 µM (active); in [6], 11.7 µM (active). Further, the Potency entry in test [8], in test [5], in [9] and in [10] was “inactive” in each case.

With `CNC(=O)c1c(F)cccc1Nc1nc(Nc2cc3c(cc2OC)CCN3C(=O)CN(C)C)nc2[nH]ccc12`, the Potency in test [1] is 18.7 µM (active); in test [3], 2.96 µM (active); in [4], 0.148 µM (active); in [8] it was 0.465 µM (active); in test [5], 11.7 µM (active); in [6], 0.414 µM (active). For the same molecule, the Potency in [9] was 0.208 µM (active). For the same molecule, the Potency entry in test [2] was “inactive”.

In the case of `CC(C)(C)c1cc(NC(=O)Nc2ccc(-c3cn4c(n3)sc3cc(OCCN5CCOCC5)ccc34)cc2)no1`, the Potency in test [1] is 23.5 µM (active); in test [8] it was 16.5 µM (active); in test [5], 0.585 µM (active); in [6], 10.4 µM (active); in test [7], 26.1 µM (active); in [9] it was 23.3 µM (active). Moreover, the Potency in test [10] was 20.8 µM (active). Moreover, the Potency entry in test [2], in test [3] and in test [4] was “inactive” throughout.

As to `COc1cccc2c(NCc3ccccc3)nc(-n3c(N)nc4ccccc43)nc12`, the Potency in test [1] is 9.35 µM (active); in test [3], 14.8 µM (active); in test [4] it was 18.7 µM (active); in test [8], 7.37 µM (active); in test [5] it was 7.37 µM (active); in [6], 7.37 µM (active). Also, the Potency is 13.1 µM (active) in test [7], 9.27 µM (active) in [9] and 2.33 µM (active) in test [10]. Moreover, the Potency result in [2] is “inactive”.

In the case of `COc1cc2c(Oc3ccc(-c4cnc(Nc5ccc(F)cc5)n(C)c4=O)cc3F)ccnc2cc1OCCCN1CCOCC1`, the Potency is 3.72 µM (active) in [1]; 23.5 µM (active) in test [2]; 9.35 µM (active) in test [3]; 4.69 µM (active) in [4]; 11.7 µM (active) in test [8]; 4.14 µM (active) in test [5]. The Potency is 2.93 µM (active) in test [6], 20.8 µM (active) in [7], 7.37 µM (active) in test [9] and 11.7 µM (active) in test [10].

`Cc1cn(-c2cc(NC(=O)c3ccc(C)c(Nc4nccc(-c5cccnc5)n4)c3)cc(C(F)(F)F)c2)cn1`: the Potency result in test [1], in [2], in test [3], in test [4], in test [6] and in [7] was “inactive” in each case. The figures for the Potency in [8], in test [5] and in test [9] were 18.5 µM (active), 20.8 µM (active) and 18.5 µM (active), respectively.

Turning to `Cc1c(C)n(Cc2ccc(-c3ccccc3C(=O)O)cc2)c2ccc(C(=O)N[C@@H](C)c3ccc([N+](=O)[O-])cc3)cc12`, the Potency in test [1] is 18.7 µM (active). In addition, the Potency entry in [2], in test [3], in [8], in test [6], in test [7] and in test [9] was “inactive” each time. Besides, the Potency entry in test [10] is “inactive”.

On to `CCN(CC)CCCCNc1ncc2cc(-c3cc(OC)cc(OC)c3)c(NC(=O)NC(C)(C)C)nc2n1`, for which the Potency result in test [1] was “inactive”. Also, the Potency in [2] is 29.6 µM (active); in test [4], 11.8 µM (active).

For the molecule `O=C(Nc1cc(C(F)(F)F)cc(C(F)(F)F)c1)c1cc(Cl)ccc1O`, the Potency was 0.743 µM (active) in test [1]; 2.35 µM (active) in [4]; 1.65 µM (active) in [8]; 3.29 µM (active) in [5]; 3.69 µM (active) in test [6]; 3.69 µM (active) in [7]. In addition, the Potency in test [9] is 2.61 µM (active). Also, the Potency entry in test [2] is “inactive”.

For the molecule `CS(=O)(=O)c1ccc(-c2cnc(N)c(C(=O)Nc3ccccc3)n2)cc1`, the Potency entry in test [1], in test [2] and in test [4] was “inactive” in each case.

Turning to `Cc1ccc(C(=O)Nc2cccc(C(F)(F)F)c2)cc1-c1ccc2nc(NCCN3CCOCC3)ncc2c1`, the Potency is 14.8 µM (active) in [1]; 14.8 µM (active) in test [2]; 14.8 µM (active) in test [4]; 6.57 µM (active) in test [8]; 13.1 µM (active) in test [5]; 14.7 µM (active) in test [6]. Further, the figures for the Potency in [9] and in test [10] were 9.27 µM (active) and 20.8 µM (active), respectively.

For `C=C1C(=CC=C2CCCC3(C)[C@@H]([C@H](C)C=CC=CC(O)(CC)CC)CC[C@@H]23)C[C@@H](O)C[C@@H]1O` (stereo partly specified), the Potency result in [1] and in [2] was “inactive” throughout. In addition, the Potency in [4] was 18.7 µM (active).

`COc1c(OCCCN2CCOCC2)ccc2c3n(c(=NC(=O)c4cnc(N)nc4)nc12)CCN3`: the Potency in [1] is 0.0407 µM (active); in test [4], 0.102 µM (active); in [8], 2.29 µM (active); in [5] it was 1.02 µM (active); in [6], 1.02 µM (active); in test [9] it was 0.644 µM (active). Moreover, the Potency result in [2], in test [7] and in [10] was “inactive” throughout.

On to `O=C(O)c1ccc2cc(-c3ccc(O)c(C45CC6CC(CC(C6)C4)C5)c3)ccc2c1`, for which the Potency in test [1] was 0.296 µM (active); in test [4] it was 5.9 µM (active); in test [8] it was 2.93 µM (active); in test [5] it was 2.93 µM (active); in [6] it was 1.17 µM (active); in [9] it was 1.47 µM (active). Moreover, the Potency in test [10] is 3.69 µM (active). Besides, the Potency entry in [2] and in test [7] was “inactive” throughout.

`CCCCc1nc2cc(C=CC(=O)NO)ccc2n1CCN(CC)CC`: the Potency was 3.72 µM (active) in test [1]; 16.6 µM (active) in test [2]; 0.935 µM (active) in test [4]; 1.31 µM (active) in test [8]; 2.08 µM (active) in [5]; 1.04 µM (active) in test [6]. For the same molecule, the Potency in test [7] is 4.14 µM (active); in test [9], 1.04 µM (active); in test [10], 2.33 µM (active).

As to `COC(=O)Nc1nc2ccc(C(=O)c3ccc(F)cc3)cc2[nH]1`, the Potency in test [1] is 0.59 µM (active); in test [8], 2.33 µM (active); in test [5] it was 1.31 µM (active); in [6], 1.31 µM (active); in test [7] it was 8.27 µM (active); in test [10], 1.17 µM (active). The Potency entry in test [2] and in [3] was “inactive” throughout.

For the origin of these results see PubChem BioAssay (NCATS).
